Test results from PubChem BioAssay AID1159580 (chemical genetic matrix, 2015).
The whole screen tested about 5,500 compounds, of which about 2,000 (36%) were called active. Roughly 18% stayed inconclusive and do not appear here. No stated cut-off is given here; in the data, active means normalized growth mostly below about 0.91 (no sharp cut-off); inconclusive means no clear call, values can overlap the other calls; inactive means mostly above about 0.92. The list shows a part of the results.

Test: chemical genetic growth profiling, strain panel (AID 1159580);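 further: tested at 20 µM; growth read once vehicle control cultures reached saturation at 30 °C; 1 = growth at the plate median or of vehicle wells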
Settings: growth OD

Measured: normalized growth

NC(=O)c1cc[n+](CC2=C(C(=O)O)N3C(=O)C(NC(=O)C(c4ccccc4)S(=O)(=O)[O-])C3SC2)cc1 (stereo not given)
inactive: S. cerevisiae deletion strains, locus YJR066W, strain TOR1, stronger effect = lower value 1 | S. cerevisiae deletion strains, locus YKL009W, strain mrt4, stronger effect = lower value 0.991 | S. cerevisiae deletion strains, locus YKL068W, stronger effect = lower value 0.992 | S. cerevisiae deletion strains, locus YKL085W, strain MDH1 (second series), stronger effect = lower value 0.987 | S. cerevisiae deletion strains, locus YKL085W, strain MDH1, stronger effect = lower value 0.987 | S. cerevisiae deletion strains, locus YKL160W, strain elf1, stronger effect = lower value 0.967 | S. cerevisiae deletion strains, locus YKL190W, strain CNB1, stronger effect = lower value 0.996 | S. cerevisiae deletion strains, locus YKR001C, strain vps1, stronger effect = lower value 0.993 | S. cerevisiae deletion strains, locus YKR026C, strain gcn3, stronger effect = lower value 0.96 | S. cerevisiae deletion strains, locus YKR091W, strain srl3, stronger effect = lower value 1.01 | S. cerevisiae deletion strains, locus YLL001W, strain dnm1, stronger effect = lower value 0.961 | S. cerevisiae deletion strains, locus YLL026W, stronger effect = lower value 0.999 | S. cerevisiae deletion strains, locus YLL041C, strain sdh2, stronger effect = lower value 0.978 | S. cerevisiae deletion strains, locus YLR027C, strain aat2, stronger effect = lower value 0.982 | S. cerevisiae deletion strains, locus YLR039C, strain RIC1, stronger effect = lower value 0.986 | S. cerevisiae deletion strains, locus YLR058C, strain SHM2, stronger effect = lower value 0.987 | S. cerevisiae deletion strains, locus YLR102C, strain apc9, stronger effect = lower value 0.992 | S. cerevisiae deletion strains, locus YLR113W, strain HOG1, stronger effect = lower value 1.09 | S. cerevisiae deletion strains, locus YLR221C, strain rsa3, stronger effect = lower value 0.991 | S. cerevisiae deletion strains, locus YLR258W, strain gsy2, stronger effect = lower value 1.01 | S. cerevisiae deletion strains, locus YLR262C, strain YPT6 (second series), stronger effect = lower value 0.983 | S. cerevisiae deletion strains, locus YLR262C, strain YPT6, stronger effect = lower value 0.945 | S. cerevisiae deletion strains, locus YLR268W, strain sec22, stronger effect = lower value 0.981 | S. cerevisiae deletion strains, locus YLR320W, strain mms22, stronger effect = lower value 1.01 | S. cerevisiae deletion strains, locus YLR330W, strain CHS5, stronger effect = lower value 0.982 | S. cerevisiae deletion strains, locus YLR342W, strain FKS1 (second series), stronger effect = lower value 0.959 | S. cerevisiae deletion strains, locus YLR342W, strain FKS1, stronger effect = lower value 0.973 | S. cerevisiae deletion strains, locus YLR357W, strain rsc2, stronger effect = lower value 0.965 | S. cerevisiae deletion strains, locus YLR370C, strain arc18, stronger effect = lower value 1 | S. cerevisiae deletion strains, locus YLR371W, strain rom2, stronger effect = lower value 0.987 | S. cerevisiae deletion strains, locus YLR384C, strain iki3, stronger effect = lower value 0.984 | S. cerevisiae deletion strains, locus YLR418C, strain cdc73, stronger effect = lower value 0.972 | S. cerevisiae deletion strains, locus YML016C, strain PPZ1, stronger effect = lower value 0.982 | S. cerevisiae deletion strains, locus YML032C, strain rad52, stronger effect = lower value 0.989 | S. cerevisiae deletion strains, locus YML120C, strain ndi1, stronger effect = lower value 0.986 | S. cerevisiae deletion strains, locus YML124C, strain tub3, stronger effect = lower value 0.982 | S. cerevisiae deletion strains, locus YMR058W, strain fet3, stronger effect = lower value 0.998 | S. cerevisiae deletion strains, locus YMR078C, strain ctf18, stronger effect = lower value 0.989 | S. cerevisiae deletion strains, locus YMR125W, strain sto1, stronger effect = lower value 0.971 | S. cerevisiae deletion strains, locus YMR129W, stronger effect = lower value 1.01 | S. cerevisiae deletion strains, locus YMR205C, strain PFK2, stronger effect = lower value 1 | S. cerevisiae deletion strains, locus YMR223W, strain ubp8, stronger effect = lower value 0.974 | S. cerevisiae deletion strains, locus YMR231W, strain pep5, stronger effect = lower value 1 | S. cerevisiae deletion strains, locus YMR307W, strain GAS1, stronger effect = lower value 0.883 | S. cerevisiae deletion strains, locus YNL067W, strain RPL9B, stronger effect = lower value 1.02 | S. cerevisiae deletion strains, locus YNL071W, strain lat1, stronger effect = lower value 1.01 | S. cerevisiae deletion strains, locus YNL153C, strain GIM3, stronger effect = lower value 1.04 | S. cerevisiae deletion strains, locus YNL183C, strain NPR1, stronger effect = lower value 0.999 | S. cerevisiae deletion strains, locus YNL209W, strain ssb2, stronger effect = lower value 1.01 | S. cerevisiae deletion strains, locus YNL233W, strain BNI4, stronger effect = lower value 1.01 | S. cerevisiae deletion strains, locus YNL248C, strain rpa49, stronger effect = lower value 0.987 | S. cerevisiae deletion strains, locus YNL250W, strain rad50, stronger effect = lower value 0.975 | S. cerevisiae deletion strains, locus YNL271C, strain bni1, stronger effect = lower value 0.985 | S. cerevisiae deletion strains, locus YNL298W, strain CLA4, stronger effect = lower value 0.988 | S. cerevisiae deletion strains, locus YNL307C, strain MCK1, stronger effect = lower value 0.987 | S. cerevisiae deletion strains, locus YNL322C, strain KRE1 (second series), stronger effect = lower value 0.994 | S. cerevisiae deletion strains, locus YNL322C, strain KRE1, stronger effect = lower value 0.993 | S. cerevisiae deletion strains, locus YNR049C, strain mso1, stronger effect = lower value 0.986 | S. cerevisiae deletion strains, locus YNR052C, strain pop2, stronger effect = lower value 0.991 | S. cerevisiae deletion strains, locus YOL006C, strain TOP1, stronger effect = lower value 1.02 | S. cerevisiae deletion strains, locus YOL012C, strain htz1 1.88 | S. cerevisiae deletion strains, locus YOL147C, strain pex11, stronger effect = lower value 0.983 | S. cerevisiae deletion strains, locus YOR001W, strain rrp6, stronger effect = lower value 0.985 | S. cerevisiae deletion strains, locus YOR061W, strain CKA2, stronger effect = lower value 0.985 | S. cerevisiae deletion strains, locus YOR069W, strain VPS5, stronger effect = lower value 0.987 | S. cerevisiae deletion strains, locus YOR070C, strain gyp1, stronger effect = lower value 1.01 | S. cerevisiae deletion strains, locus YOR080W, strain dia2, stronger effect = lower value 0.982 | S. cerevisiae deletion strains, locus YOR083W, strain WHI5, stronger effect = lower value 0.985 | S. cerevisiae deletion strains, locus YOR106W, strain vam3, stronger effect = lower value 0.992 | S. cerevisiae deletion strains, locus YOR136W, strain idh2, stronger effect = lower value 0.998 | S. cerevisiae deletion strains, locus YOR144C, strain elg1, stronger effect = lower value 0.991 | S. cerevisiae deletion strains, locus YOR184W, strain ser1, stronger effect = lower value 0.98 | S. cerevisiae deletion strains, locus YOR231W, strain MKK1, stronger effect = lower value 1.09 | S. cerevisiae deletion strains, locus YOR265W, strain rbl2, stronger effect = lower value 1 | S. cerevisiae deletion strains, locus YOR270C, strain vph1, stronger effect = lower value 0.93 | S. cerevisiae deletion strains, locus YOR290C, strain snf2, stronger effect = lower value 0.998 | S. cerevisiae deletion strains, locus YOR316C, strain cot1, stronger effect = lower value 0.994 | S. cerevisiae deletion strains, locus YPL051W, strain arl3, stronger effect = lower value 0.987 | S. cerevisiae deletion strains, locus YPL055C, strain LGE1, stronger effect = lower value 1.06 | S. cerevisiae deletion strains, locus YPL078C, strain atp4, stronger effect = lower value 0.962 | S. cerevisiae deletion strains, locus YPL106C, strain sse1, stronger effect = lower value 1.02 | S. cerevisiae deletion strains, locus YPL240C, strain hsp82, stronger effect = lower value 0.987 | S. cerevisiae deletion strains, locus YPL241C, strain CIN2, stronger effect = lower value 0.991 | S. cerevisiae deletion strains, locus YPL256C, strain CLN2, stronger effect = lower value 1.07 | S. cerevisiae deletion strains, locus YPR119W, strain clb2, stronger effect = lower value 0.995 | S. cerevisiae deletion strains, locus YPR141C, strain kar3, stronger effect = lower value 0.98 | S. cerevisiae deletion strains, locus YPR163C, strain tif3, stronger effect = lower value 0.987 | S. cerevisiae deletion strains, locus YPR167C, strain met16, stronger effect = lower value 0.981 | S. cerevisiae deletion strains, strain wtn01, stronger effect = lower value 0.981 | S. cerevisiae strains, strain wild type, stronger effect = lower value 0.995
